Test results: PubChem BioAssay AID651956 (Broad Institute, 2012)
Measured potencies and affinities stand elsewhere. Results filed as inconclusive are left out. The source made the active and inactive calls.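 How the source made its calls: active means in every test run, a fitted half-maximal concentration for signal decrease at or below twice the highest tested concentration; inconclusive means runs disagree, flat 30 to 70% decrease, or poor fit; inactive means the rest.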

Assay: miR-122 activators in hepatoma reporter cells, dose response, cell-based, Huh7 psiCHECK-miR122, Renilla luciferase, cherry-picked (AID 651956);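 further: Renilla luciferase from a miR-122 sensor reporter so lower signal means miR-122 activation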
Settings: 48 h; series mostly up to 35 µM

outcome, inactive:
C=CCc1c(OC)ccc2ccc(=O)oc12
C/C(=N\Nc1cc(N2CCCCC2)nc(C)n1)c1ccc(Br)cc1
Fc1ccc(CN2CCN(c3ncnc4scc(-c5ccc(F)cc5)c34)CC2)cc1
O=C(C1CCCCC1)N1C[C@@H]2[C@H](c3ccccc31)[C@H](CO)N2Cc1ccccc1Cl
COc1cccc(C(=O)N2C[C@H]3[C@@H](c4ccccc42)[C@H](CO)N3C(C)=O)c1
CNC(=O)C[C@H]1CC[C@@H]2[C@@H](COc3ccc(NC(=O)C(C)C)cc3C(=O)N2C)O1
CN1C(=O)c2cc(NC(=O)Nc3ccccc3F)ccc2OC[C@@H]2O[C@@H](CC(=O)NCc3ccc(-c4ccccc4)cc3)CC[C@@H]21
CC(=O)N(C)C[C@@H]1[C@@H](c2ccc(-c3cccc(C#N)c3)cc2)[C@H](CO)N1C(C)=O
CN1C(=O)c2cc(NC(=O)c3cccs3)ccc2OC[C@H]2O[C@@H](CC(=O)N3CCCCC3)CC[C@H]21
CCCNC(=O)N1[C@@H]2CN(C(=O)c3ccccc3)c3ccccc3[C@@H]2[C@@H]1CO
CC(C)C(=O)Nc1ccc2c(c1)C(=O)N(C)[C@H]1CC[C@H](CC(=O)Nc3cccc(F)c3)O[C@@H]1CO2
C[C@@H]1CN([C@@H](C)CO)C(=O)c2cc(NC(=O)Nc3ccc(C(F)(F)F)cc3)ccc2O[C@@H]1CN(C)CC1CCCCC1
CC(=O)Nc1ccc2c(c1)C(=O)N(C)[C@H]1CC[C@H](CC(=O)NC3CCCCC3)O[C@@H]1CO2
CCCNC(=O)C[C@@H]1CC[C@H]2[C@@H](COc3ccc(NC(=O)c4ccc(C(F)(F)F)cc4)cc3C(=O)N2C)O1
COc1ccc2c(c1)C(C)=CC(C)(C)N2C(=O)CNCc1ccc2c(c1)OCO2
Oc1ccc(/C=N/Nc2nccnc2Cl)c(O)c1
CSc1cccc(NS(=O)(=O)c2ccccc2)c1
CCCNC(=O)C[C@H]1CC[C@H]2[C@@H](COc3ccc(NC(=O)c4cc(F)cc(F)c4)cc3C(=O)N2C)O1
CC(C)NC(=O)Nc1ccc2c(c1)C(=O)N(C)[C@@H]1CC[C@@H](CC(=O)NCC(F)(F)F)O[C@@H]1CO2
COc1cc(-c2nnc(-c3ccco3)o2)ccc1OCc1ccccc1
CCNC(=O)Nc1ccc2c(c1)C(=O)N(C)[C@H]1CC[C@@H](CC(=O)NCCOC)O[C@@H]1CO2
CC(=O)Nc1ccc2c(c1)C(=O)N(C)[C@@H]1CC[C@@H](CC(=O)NCc3ccc(Cl)cc3)O[C@H]1CO2
COCC(=O)Nc1ccc2c(c1)C(=O)N(C)[C@@H]1CC[C@@H](CC(=O)NCCCN(C)C)O[C@@H]1CO2
O=C(NC[C@@H]1[C@@H](c2ccccc2)[C@H](CO)N1C(=O)C1CCC1)NC1CCCC1
COCC(=O)N(C[C@@H]1N[C@H](CO)[C@H]1c1ccc(C2=CCCC2)cc1)C(C)C
CCC(=O)N1[C@H](CO)[C@H](c2ccccc2)[C@@H]1CN(C(C)C)S(C)(=O)=O
CNC(=O)C[C@H]1CC[C@H]2[C@@H](COc3ccc(NC(=O)C(C)C)cc3C(=O)N2C)O1
O=C(NC[C@H]1[C@H](c2ccccc2)[C@@H](CO)N1Cc1ccccn1)C1CC1
O=C(c1ccco1)N1CCN(C2CC(=O)N(c3ccccc3)C2=O)CC1 (centres undefined)
Cc1ccc(OCC(O)Cn2c(=N)n(Cc3ccccc3)c3ccccc32)cc1 (centres undefined)
Cc1cc(C(=O)Nc2ccc3c(c2)C(=O)N(C)[C@@H]2CC[C@@H](CC(=O)N[C@H](C)c4ccccc4)O[C@H]2CO3)no1
CCCCN1C=C(C(=O)OC)C(c2ccccc2C(F)(F)F)C(C(=O)OC)=C1
CNC(=O)C[C@H]1CC[C@@H]2[C@H](COc3ccc(NC(=O)Nc4cccc(F)c4)cc3C(=O)N2C)O1
COCC(=O)N1[C@H](CO)[C@H]2c3ccccc3N(C(=O)C3CC3)C[C@H]21
COC(=O)C[C@H]1CC[C@@H]2[C@@H](COc3ccc(NC(=O)Nc4cccc(F)c4)cc3C(=O)N2C)O1
CCNC(=O)Nc1ccc2c(c1)C(=O)N(C)[C@H]1CC[C@H](CC(=O)Nc3ccccc3F)O[C@@H]1CO2
CN1C(=O)c2cc(NC(=O)C3CCOCC3)ccc2OC[C@H]2O[C@H](CC(=O)NCc3ccc4c(c3)OCO4)CC[C@@H]21
CC(=O)N1[C@H](CO)[C@H](c2ccccc2)[C@@H]1CN(C(=O)c1ccc(F)cc1)C(C)C
COc1cc(N)c(Cl)cc1NC(=O)c1ccccc1
